Here are results for 38 compounds from PubChem BioAssay (NCI).

This is part of a sample that, as a whole, favours compounds with a hit. Of some 83,000 tested, about 20% had one in any assay.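 Negative percent growth values reflect cell death: -40 means 40% of the cells present at the start died, and -100 means all died.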 Active and inactive are the calls of the source. Rule for the calls: active = growth percent below 10; inactive = the rest.

The subject of one assay is MCF7 breast. In words: NCI-60 one-dose screen, 48 h (100 = growth as untreated, 0 = no growth, -100 = all killed). The following applies: 10 µM unless noted.
Consider `N#Cc1nc(-c2ccccc2)oc1S(=O)(=O)N1CCCCC1`, for which the growth is 29.2% (inactive).
Still for that read-out and setting: for `COc1ccc(-c2nn3c(-c4ccccc4F)nnc3s2)cc1` the value was 36.8% (inactive); for `COc1cc(OC)c(C2C(Cl)C(=O)N2Nc2ncnc3ccccc23)cc1OC` (stereo unspecified), 83% (inactive); for `O=C(CSc1nc2sc3c(c2c(=O)n1-c1ccc(Cl)cc1)CCCC3)N/N=C/c1ccc(F)cc1`, 74.7% (inactive).
For the compound `Nc1ncc(-c2ccc3ncnc(N4CCc5cc(F)c(Cl)cc54)c3c2)cc1CO`, the growth was 4.61% (active).
Turning to `CN(C)CCCOc1c2ccc(Cl)cc2nc2c1oc1ccc(Cl)cc12`, the growth is -80.9% (active).
Take `NS(=O)(=O)c1ccc(Nc2nc(SCC(=O)c3ccc(Cl)cc3)nc3ccccc23)cc1`: the growth is 83% (inactive).
Take `N#Cc1nc(-c2ccccc2)oc1N1CC[C@@H](CO)C1`: the growth is 70.5% (inactive).
On the same count and under the same terms, next, `CC(C)(C)Nc1nc2c(OCCc3ccccc3)cccn2c1-c1ccc(O)cc1`: 45.4% (inactive); `N#Cc1c(-c2ccc(Cl)cc2)nc(SCc2ccc(F)cc2)nc1N1CCNCC1`: -19.3% (active); `Fc1ccc(-c2cc3nc(C(Cl)Cl)nc(-c4ccccc4)n3n2)cc1`: 8.55% (active).
Take `COc1cc(/C=C/C(=O)c2ccccc2)ccc1Oc1nc(NCCO)nc(N2CCOCC2)n1`: the growth was 46.9% (inactive).
For the compound `O=C(N/N=C/c1ccc[nH]1)c1[nH]c2ccc(Br)cc2c1-c1ccccc1`, the growth is 3.98% (active).
`CN(C)c1ccc(/C=C2\Cc3c(F)ccc(Br)c3C2=O)cc1`: the growth was 39.8% (inactive).
On to `CC(C)(C)Nc1nc2c(OCCc3ccccc3)cccn2c1-c1cccc(F)c1`, for which the growth was -13.4% (active).
Turning to `OC1CCN(CCCOc2c3ccc(Cl)cc3nc3c2oc2ccc(Cl)cc23)CC1`, the growth was -79.7% (active).
Still for that read-out and setting: next, `Fc1ccc(-c2cc3nc(C(Cl)Cl)nc(-c4ccc(Cl)cc4)n3n2)cc1`: 16.5% (inactive).
As to `COC(=O)C(Cc1ccccc1)NS(=O)(=O)/N=C1\NC(=O)NC1=C(Cl)Cl` (stereo unspecified), the growth was 29.1% (inactive).
As for `Nc1cc(-c2c[nH]c3ccccc23)nc2cc(-c3c[nH]c4ccccc34)nn12`, the growth is 26.7% (inactive).
In the case of `O=C(N/N=C/c1ccco1)c1[nH]c2ccc(Br)cc2c1-c1ccccc1`, the growth was 10.7% (inactive).
Turning to `OC1CCN(CCCOc2c3ccccc3nc3c2oc2ccc(Cl)cc23)CC1`, the growth is 2.99% (active).
Turning to `CN(C)CCCOc1c2ccc(Cl)cc2nc2c1oc1ccccc12`, the growth is -18.6% (active).
The same measure, in the same setting: for `Cc1[nH]nc2ncc(C#Cc3cncc(C(=O)Nc4ccc(CN5CCN(C)CC5)c(C(F)(F)F)c4)c3)cc12` the value was 43.8% (inactive); for `Cc1sc2c(c1C)c(=O)nc1c(-c3nc(-c4ccc(F)cc4)no3)n[nH]n12`, 89.7% (inactive); for `C#Cc1nc(C2=C(C)C(O)/C(=N/O)C2)cs1` (stereo unspecified), 68.5% (inactive).
`Cc1ccc(C(=O)Nc2cccc(C(F)(F)F)c2)cc1Nc1nc(-c2cnccn2)nc2c1cnn2C`: the growth is 73.2% (inactive).
For the compound `CN1CCc2c(sc3ncnc(N/N=C/c4ccc(Cl)c(Cl)c4)c23)C1`, the growth was -47.2% (active).
The same measure, in the same setting: next, `CC(=O)Nc1cc(F)cc(-c2ccc3[nH]cc(-c4ccccc4)c3n2)c1`: 1.97% (active); `CS(=O)(=O)c1ccc(-n2cc(/C=C/C(=O)c3ccc(NC(=O)CO[N+](=O)[O-])cc3)c(-c3ccc(Cl)cc3)n2)cc1`: 84.4% (inactive).
Same read-out and setting: next, `CC(C)(C)Nc1nc2c(OCCc3ccccc3)cccn2c1-c1ccc(Cl)cc1`: 0.0476% (active); `N#Cc1nc(-c2ccccc2)oc1S(=O)(=O)N1CCN(CCc2ccccn2)CC1`: 28% (inactive).
In the case of `C#Cc1nc(C2=C(C)C(OC(=O)CCC(=O)O)CC2)cs1` (stereo unspecified), the growth was 87.6% (inactive).
Take `O=C(NNc1nc2cc(F)ccc2n2c(CN3CC4(COC4)C3)ccc12)c1cnccn1`: the growth was 13.6% (inactive).
Same read-out and setting: next, `Cc1cccc(/C=C/c2nn3c(-c4ccco4)nnc3s2)c1`: 78.5% (inactive); `CCN1C(=S)N(CC)C2C1N=C(SC)N2/N=C/C=C/c1ccccc1[N+](=O)[O-]` (stereo unspecified): 76.9% (inactive).
`Nc1cc(-c2c[nH]c3ccc(F)cc23)nc2cc(-c3c[nH]c4ccc(F)cc34)nn12`: the growth was 37% (inactive).
As for `Clc1ccc(Cc2nnc3sc(-c4cccnc4)nn23)cc1`, the growth is 88.7% (inactive).
On the same count and under the same terms, next, `NS(=O)(=O)c1cccc(Nc2nc(SCC(=O)c3ccc(Br)cc3)nc3ccccc23)c1`: 32.4% (inactive).

The next assay relates to HCT-116 colon. The assay is described as above. The following applies: 10 µM unless noted.
In the case of `N#Cc1nc(-c2ccccc2)oc1S(=O)(=O)N1CCCCC1`, the growth was 21.2% (inactive).
Take `COc1ccc(-c2nn3c(-c4ccccc4F)nnc3s2)cc1`: the growth was 42% (inactive).
For `COc1cc(OC)c(C2C(Cl)C(=O)N2Nc2ncnc3ccccc23)cc1OC` (stereo unspecified), the growth was 96.5% (inactive).
As for `O=C(CSc1nc2sc3c(c2c(=O)n1-c1ccc(Cl)cc1)CCCC3)N/N=C/c1ccc(F)cc1`, the growth was 99.7% (inactive).
Still for that read-out and setting: next, `Nc1ncc(-c2ccc3ncnc(N4CCc5cc(F)c(Cl)cc54)c3c2)cc1CO`: 6.3% (active); `CN(C)CCCOc1c2ccc(Cl)cc2nc2c1oc1ccc(Cl)cc12`: 10.8% (inactive); `NS(=O)(=O)c1ccc(Nc2nc(SCC(=O)c3ccc(Cl)cc3)nc3ccccc23)cc1`: 101% (inactive).
In the case of `N#Cc1nc(-c2ccccc2)oc1N1CC[C@@H](CO)C1`, the growth was 103% (inactive).
Consider `CC(C)(C)Nc1nc2c(OCCc3ccccc3)cccn2c1-c1ccc(O)cc1`, for which the growth was 38.2% (inactive).
For the compound `N#Cc1c(-c2ccc(Cl)cc2)nc(SCc2ccc(F)cc2)nc1N1CCNCC1`, the growth is -93.8% (active).
As to `Fc1ccc(-c2cc3nc(C(Cl)Cl)nc(-c4ccccc4)n3n2)cc1`, the growth was -54.7% (active).
As for `COc1cc(/C=C/C(=O)c2ccccc2)ccc1Oc1nc(NCCO)nc(N2CCOCC2)n1`, the growth was 69.5% (inactive).
Consider `O=C(N/N=C/c1ccc[nH]1)c1[nH]c2ccc(Br)cc2c1-c1ccccc1`, for which the growth was 0.0164% (active).
The same measure, in the same setting: next, `CN(C)c1ccc(/C=C2\Cc3c(F)ccc(Br)c3C2=O)cc1`: 98.5% (inactive); `CC(C)(C)Nc1nc2c(OCCc3ccccc3)cccn2c1-c1cccc(F)c1`: -32.8% (active).
Turning to `OC1CCN(CCCOc2c3ccc(Cl)cc3nc3c2oc2ccc(Cl)cc23)CC1`, the growth is 12.3% (inactive).
As for `Fc1ccc(-c2cc3nc(C(Cl)Cl)nc(-c4ccc(Cl)cc4)n3n2)cc1`, the growth was 11.7% (inactive).
In the case of `COC(=O)C(Cc1ccccc1)NS(=O)(=O)/N=C1\NC(=O)NC1=C(Cl)Cl` (stereo unspecified), the growth is 77.3% (inactive).
In the case of `Nc1cc(-c2c[nH]c3ccccc23)nc2cc(-c3c[nH]c4ccccc34)nn12`, the growth is 30.7% (inactive).
Consider `O=C(N/N=C/c1ccco1)c1[nH]c2ccc(Br)cc2c1-c1ccccc1`, for which the growth was -12.9% (active).
Same read-out and setting: for `OC1CCN(CCCOc2c3ccccc3nc3c2oc2ccc(Cl)cc23)CC1` the value was 15.9% (inactive); for `CN(C)CCCOc1c2ccc(Cl)cc2nc2c1oc1ccccc12`, 1.47% (active).
As to `Cc1[nH]nc2ncc(C#Cc3cncc(C(=O)Nc4ccc(CN5CCN(C)CC5)c(C(F)(F)F)c4)c3)cc12`, the growth is 8.54% (active).
Turning to `Cc1sc2c(c1C)c(=O)nc1c(-c3nc(-c4ccc(F)cc4)no3)n[nH]n12`, the growth is 103% (inactive).
Take `C#Cc1nc(C2=C(C)C(O)/C(=N/O)C2)cs1` (stereo unspecified): the growth was 100% (inactive).
The same measure, in the same setting: next, `Cc1ccc(C(=O)Nc2cccc(C(F)(F)F)c2)cc1Nc1nc(-c2cnccn2)nc2c1cnn2C`: 35.6% (inactive).
With `CN1CCc2c(sc3ncnc(N/N=C/c4ccc(Cl)c(Cl)c4)c23)C1`, the growth is -64.5% (active).
On the same count and under the same terms, next, `CC(=O)Nc1cc(F)cc(-c2ccc3[nH]cc(-c4ccccc4)c3n2)c1`: 11.9% (inactive); `CS(=O)(=O)c1ccc(-n2cc(/C=C/C(=O)c3ccc(NC(=O)CO[N+](=O)[O-])cc3)c(-c3ccc(Cl)cc3)n2)cc1`: 103% (inactive); `CC(C)(C)Nc1nc2c(OCCc3ccccc3)cccn2c1-c1ccc(Cl)cc1`: 8.63% (active).
The same measure, in the same setting: next, `N#Cc1nc(-c2ccccc2)oc1S(=O)(=O)N1CCN(CCc2ccccn2)CC1`: 11.9% (inactive); `C#Cc1nc(C2=C(C)C(OC(=O)CCC(=O)O)CC2)cs1` (stereo unspecified): 114% (inactive); `O=C(NNc1nc2cc(F)ccc2n2c(CN3CC4(COC4)C3)ccc12)c1cnccn1`: 22% (inactive).
In the case of `Cc1cccc(/C=C/c2nn3c(-c4ccco4)nnc3s2)c1`, the growth is 106% (inactive).
In the case of `CCN1C(=S)N(CC)C2C1N=C(SC)N2/N=C/C=C/c1ccccc1[N+](=O)[O-]` (stereo unspecified), the growth was 82.2% (inactive).
As to `Nc1cc(-c2c[nH]c3ccc(F)cc23)nc2cc(-c3c[nH]c4ccc(F)cc34)nn12`, the growth is 31.9% (inactive).
Regarding `Clc1ccc(Cc2nnc3sc(-c4cccnc4)nn23)cc1`, the growth is 101% (inactive).
As for `NS(=O)(=O)c1cccc(Nc2nc(SCC(=O)c3ccc(Br)cc3)nc3ccccc23)c1`, the growth was 38.9% (inactive).
